# Test results: PubChem BioAssay AID489012 (National Center for Advancing Translational Sciences (NCATS), 2010)
# Inconclusive results are not listed. Active and inactive are the calls of the source. Calls come from the whole dose curve; as a rule, active = well fitted activation curve with a large enough effect; inconclusive = small, poorly fitted or top-dose-only effect; inactive = no such curve, though single readings can be large or run the other way.
# Biological target: Relaxin receptor 1 (Homo sapiens) (UniProt Q9HBX9)
# Sequence (Q9HBX9 whole entry, looked up): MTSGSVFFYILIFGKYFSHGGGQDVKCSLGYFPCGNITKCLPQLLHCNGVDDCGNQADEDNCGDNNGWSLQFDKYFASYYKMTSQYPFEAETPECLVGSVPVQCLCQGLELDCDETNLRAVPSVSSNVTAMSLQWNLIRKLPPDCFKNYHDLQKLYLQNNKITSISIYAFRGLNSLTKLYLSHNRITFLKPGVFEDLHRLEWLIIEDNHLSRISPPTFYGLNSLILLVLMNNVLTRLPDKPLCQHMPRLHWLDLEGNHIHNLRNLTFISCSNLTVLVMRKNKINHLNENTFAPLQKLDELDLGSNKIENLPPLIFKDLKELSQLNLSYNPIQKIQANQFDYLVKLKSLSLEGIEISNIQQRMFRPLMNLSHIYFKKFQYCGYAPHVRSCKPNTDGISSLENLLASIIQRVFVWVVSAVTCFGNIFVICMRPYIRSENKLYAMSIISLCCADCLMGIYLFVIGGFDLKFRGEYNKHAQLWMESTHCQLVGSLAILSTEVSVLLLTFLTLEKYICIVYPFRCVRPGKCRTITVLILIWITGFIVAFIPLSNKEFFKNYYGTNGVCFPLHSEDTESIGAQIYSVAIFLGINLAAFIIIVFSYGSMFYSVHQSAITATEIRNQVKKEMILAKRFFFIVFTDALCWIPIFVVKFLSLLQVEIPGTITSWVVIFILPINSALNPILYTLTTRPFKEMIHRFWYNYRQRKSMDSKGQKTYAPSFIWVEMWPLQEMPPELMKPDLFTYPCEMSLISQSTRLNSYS
# Experiment: qHTS Assay for Agonists of the Relaxin Receptor RXFP1: RXFP1 Hit Validation; note: nearly all actives have a fitted effect of over 65% in size;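 for activation: cAMP rise lowers the TR-FRET signal in lysed cells with PDE4 inhibitor present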
# Conditions: HEK293T-RXFP1 cAMP TR-FRET, 30 min; series mostly up to 115 µM
# Potency is the fitted concentration of half-maximal effect.
row,SMILES,Potency
1,COCCNC(=O)NC(=O)COC(=O)C12CC3CC(CC(NC(C)=O)(C3)C1)C2,inactive
2,N#CCCSc1ncnc2c1oc1ccccc12,19.4 µM (active)
3,S=c1nc[nH]c2c1[nH]c1ccccc12,6.9 µM (active)
4,O=C(NCCOC(=O)c1ccc([N+](=O)[O-])cc1)c1cccnc1,inactive
5,COc1cc(Cl)c(C)cc1NC(=O)c1ccc2c(c1)OCO2,inactive
6,O=S(=O)(c1cccc(-c2cn3cccnc3n2)c1)N1CCOCC1,27.5 µM (active)
7,COc1cccc(C(=O)CSc2nnc(-c3cc(OC)cc(OC)c3)o2)c1,13.8 µM (active)
8,Cc1cc(C(=O)COC(=O)Cn2cnc3c2c(=O)n(C)c(=O)n3C)c(C)n1C,30.9 µM (active)
9,C=CCSc1nc2c(c(=O)[nH]1)C(C(C)C)C(C#N)=C(N)O2 (configuration not stated),27.5 µM (active)
10,CC(C)(C)C(=O)Nc1ccccc1C(=O)NCc1ccco1,inactive
11,COc1ccc(CN2C(=O)c3cccnc3C2=O)cc1S(=O)(=O)NC1CCCCC1,38.9 µM (active)
12,CCOP1(=O)OCC2OC(n3cnc4c(N)ncnc43)C(O)C2O1 (configuration not stated),6.91 µM (active)
13,CN(CC(=O)Nc1ccccc1Cl)C(=O)COC(=O)Cc1c(F)cccc1Cl,inactive
14,Cc1nn(CC(=O)NCCN2CCOCC2)c(=O)c2cc3sccc3n12,inactive
15,CCCC(=O)Nc1ncnc2c1ncn2[C@@H]1O[C@@H]2OP(=O)(O)OC[C@H]2[C@H]1OC(=O)CCC,0.346 µM (active)
16,Cc1ccc(-c2ccc3nnc(SCC(=O)NCC4CCCO4)n3n2)cc1 (configuration not stated),inactive
17,CC1(C)Cc2nc3sc4c(SCC(=O)NC(c5ccccc5)c5ccccc5)ncnc4c3cc2CO1,4.88 µM (active)
